Test results published in PubChem BioAssay (EPA / NIEHS).
Results filed as inconclusive are left out. The source holds several records for some structures; these can differ, active in one and inactive in another. Active and inactive are the calls of the source. Rule for the calls, unless noted: active = hit-call score of the fitted dose curve at least 0.9, where 1 is the maximum; inconclusive = response in the unintended direction; inactive = score below 0.9.

Tests used:
[1] = target: Agonist Androgen Response Element (ARE), AR (gene 367) (UniProt P10275); assay: OT_AR_ARELUC_AG_1440: Odyssey Thera (OT) 24-hour CHO-K1 Luciferase Assay for Agonist Androgen Response Element (ARE) (AID 2283379)
Chain of Agonist Androgen Response Element (ARE), AR (gene 367) (P10275 whole entry, looked up): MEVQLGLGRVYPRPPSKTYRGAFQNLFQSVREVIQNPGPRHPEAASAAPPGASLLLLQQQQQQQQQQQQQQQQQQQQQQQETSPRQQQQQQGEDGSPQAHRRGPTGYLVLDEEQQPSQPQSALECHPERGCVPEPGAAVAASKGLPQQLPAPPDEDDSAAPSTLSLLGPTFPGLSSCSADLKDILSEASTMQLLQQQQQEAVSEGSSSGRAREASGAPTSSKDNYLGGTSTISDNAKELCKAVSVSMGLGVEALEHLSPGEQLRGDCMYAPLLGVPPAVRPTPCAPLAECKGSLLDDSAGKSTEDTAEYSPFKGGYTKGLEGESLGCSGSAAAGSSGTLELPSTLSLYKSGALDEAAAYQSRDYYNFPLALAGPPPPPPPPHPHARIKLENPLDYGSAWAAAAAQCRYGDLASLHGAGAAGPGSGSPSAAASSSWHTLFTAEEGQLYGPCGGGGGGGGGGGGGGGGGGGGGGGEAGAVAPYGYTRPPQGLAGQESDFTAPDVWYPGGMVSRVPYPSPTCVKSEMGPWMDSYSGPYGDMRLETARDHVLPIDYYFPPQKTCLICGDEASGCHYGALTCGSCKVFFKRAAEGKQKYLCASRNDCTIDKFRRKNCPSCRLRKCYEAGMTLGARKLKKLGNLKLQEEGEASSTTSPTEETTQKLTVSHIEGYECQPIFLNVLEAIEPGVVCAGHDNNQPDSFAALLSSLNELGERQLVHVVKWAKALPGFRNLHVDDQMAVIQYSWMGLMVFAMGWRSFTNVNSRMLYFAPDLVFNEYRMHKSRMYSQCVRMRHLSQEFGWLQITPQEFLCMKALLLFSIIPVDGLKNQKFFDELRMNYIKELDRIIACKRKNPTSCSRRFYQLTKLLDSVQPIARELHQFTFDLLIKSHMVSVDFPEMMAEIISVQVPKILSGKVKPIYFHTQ
Summary of the method: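 Gain-of-signal reporter endpoint: cells (CHO-K1, hamster) are treated 24 h, luciferin/ATP reagent added, and luminescence compared with DMSO baseline.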

[2] = target: Estrogen receptor beta (Homo sapiens) (UniProt Q92731); assay: OT_ER_ERbERb_1440: Odyssey Thera (OT) 24-hour HEK293T Protein-Complementation Assay for Estrogen Receptor-beta/-beta Homodimer (AID 2283380);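 note: scored as signal increase over DMSO baseline for both agonists and antagonists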
Chain of Estrogen receptor beta (Homo sapiens) (Q92731 whole entry, looked up, the tested form may be a part): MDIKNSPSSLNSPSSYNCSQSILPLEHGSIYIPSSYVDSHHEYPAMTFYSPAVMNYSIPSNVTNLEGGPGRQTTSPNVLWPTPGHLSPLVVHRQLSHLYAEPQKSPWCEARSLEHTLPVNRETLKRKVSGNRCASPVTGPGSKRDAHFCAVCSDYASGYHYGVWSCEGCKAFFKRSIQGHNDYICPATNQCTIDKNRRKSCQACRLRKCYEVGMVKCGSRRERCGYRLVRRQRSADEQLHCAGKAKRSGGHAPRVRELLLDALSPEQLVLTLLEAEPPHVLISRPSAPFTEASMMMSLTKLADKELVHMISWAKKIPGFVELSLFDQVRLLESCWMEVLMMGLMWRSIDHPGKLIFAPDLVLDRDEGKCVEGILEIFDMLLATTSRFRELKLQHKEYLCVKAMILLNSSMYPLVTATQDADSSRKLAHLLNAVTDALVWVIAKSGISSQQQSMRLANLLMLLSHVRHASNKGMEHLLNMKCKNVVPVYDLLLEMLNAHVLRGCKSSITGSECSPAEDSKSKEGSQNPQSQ
Summary of the method: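 HEK293T cells stably expressing ER beta LBD (aa 310-547) homodimer fragment-complementation reporter, dosed 24 h. Cells formaldehyde-fixed, Draq5-stained; gain in nuclear (agonist) or nuclear plus cytoplasmic (antagonist) fluorescence versus DMSO read by laser scanning cytometry.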

[3] = target: Estrogen receptor (Homo sapiens) (UniProt P03372); assay: OT_ERa_GFPERaERE_0480: Odyssey Thera (OT) 8-hour HeLa Transcription Induction Assay for Estrogen Receptor (AID 2283381; active = hit-call score of the fitted dose curve at least 0.9, where 1 is the maximum; inactive = score below 0.9)
Chain of Estrogen receptor (Homo sapiens) (P03372 whole entry, looked up): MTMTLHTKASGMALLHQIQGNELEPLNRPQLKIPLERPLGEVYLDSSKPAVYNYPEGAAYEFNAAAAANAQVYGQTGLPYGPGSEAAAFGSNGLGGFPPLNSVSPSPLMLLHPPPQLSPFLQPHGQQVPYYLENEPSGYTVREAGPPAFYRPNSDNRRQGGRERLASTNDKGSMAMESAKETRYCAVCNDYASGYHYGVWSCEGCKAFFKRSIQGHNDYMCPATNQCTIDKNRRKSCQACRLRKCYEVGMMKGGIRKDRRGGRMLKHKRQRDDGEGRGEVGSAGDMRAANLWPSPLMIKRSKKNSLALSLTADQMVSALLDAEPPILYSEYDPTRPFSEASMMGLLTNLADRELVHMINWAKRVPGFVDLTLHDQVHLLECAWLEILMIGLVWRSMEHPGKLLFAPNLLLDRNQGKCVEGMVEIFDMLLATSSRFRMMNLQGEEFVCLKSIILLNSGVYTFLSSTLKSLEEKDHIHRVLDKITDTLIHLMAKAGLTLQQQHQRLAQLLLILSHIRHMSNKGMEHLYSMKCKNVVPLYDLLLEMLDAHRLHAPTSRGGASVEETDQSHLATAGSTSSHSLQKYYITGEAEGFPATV
Summary of the method: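 GFP-ERE reporter, HeLa, 8 h exposure. Readout: fluorescence microscopy, high-content image analysis. Fit direction positive vs DMSO negative control.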

[4] = target: Estrogen receptor (Homo sapiens) (UniProt P03372); assay: OT_ERa_GFPERaERE_0120: Odyssey Thera (OT) 2-hour HeLa Transcription Induction Assay for Estrogen Receptor (AID 2283382)
Summary of the method: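 Fluorescence microscopy read-out: inducible fluorescent protein reporter in HeLa cells, imaged 2 h post-dose. Signal increase over DMSO negative control fitted as single primary endpoint via high content image analysis.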

[5] = target: Retinoic acid receptor RXR-alpha (Homo sapiens) (UniProt P19793); assay: OT_NURR1_NURR1RXRa_0480: Odyssey Thera (OT) 8-hour HEK293T Protein Complementation Assay for Nurr1/retinoid X receptor (RXR) (AID 2283385)
Chain of Retinoic acid receptor RXR-alpha (Homo sapiens) (P19793 whole entry, looked up, the tested form may be a part): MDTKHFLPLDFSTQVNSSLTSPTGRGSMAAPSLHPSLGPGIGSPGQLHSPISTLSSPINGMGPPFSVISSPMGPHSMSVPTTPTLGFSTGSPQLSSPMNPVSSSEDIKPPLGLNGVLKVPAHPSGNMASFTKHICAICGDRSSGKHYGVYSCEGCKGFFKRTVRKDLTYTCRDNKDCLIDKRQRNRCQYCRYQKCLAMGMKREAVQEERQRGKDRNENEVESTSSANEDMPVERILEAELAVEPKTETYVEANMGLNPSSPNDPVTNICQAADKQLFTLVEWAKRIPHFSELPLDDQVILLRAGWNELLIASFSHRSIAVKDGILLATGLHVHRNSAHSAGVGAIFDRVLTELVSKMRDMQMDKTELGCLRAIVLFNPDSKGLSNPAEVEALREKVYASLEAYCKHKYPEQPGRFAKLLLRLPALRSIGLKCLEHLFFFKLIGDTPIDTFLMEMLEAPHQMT
Summary of the method: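 Read-out: fluorescence from protein-fragment complementation between Nurr1 and RXRα in human HEK293T cells, 8 h after dosing. DMSO served as negative control; increased signal counted as activity.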

[6] = target: Peroxisome proliferator-activated receptor gamma (Homo sapiens) (UniProt P37231); assay: OT_PPARg_PPARgSRC1_0480: Odyssey Thera (OT) 8-hour Protein-Complementation Assay for Peroxisome Proliferator-activated Receptor Gamma / SRC-1 Co-activator (AID 2283387);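 note: nuclear to cytoplasmic split Venus YFP fluorescence ratio reporting PPARg SRC-1 interaction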
Chain of Peroxisome proliferator-activated receptor gamma (Homo sapiens) (P37231 whole entry, looked up, the tested form may be a part): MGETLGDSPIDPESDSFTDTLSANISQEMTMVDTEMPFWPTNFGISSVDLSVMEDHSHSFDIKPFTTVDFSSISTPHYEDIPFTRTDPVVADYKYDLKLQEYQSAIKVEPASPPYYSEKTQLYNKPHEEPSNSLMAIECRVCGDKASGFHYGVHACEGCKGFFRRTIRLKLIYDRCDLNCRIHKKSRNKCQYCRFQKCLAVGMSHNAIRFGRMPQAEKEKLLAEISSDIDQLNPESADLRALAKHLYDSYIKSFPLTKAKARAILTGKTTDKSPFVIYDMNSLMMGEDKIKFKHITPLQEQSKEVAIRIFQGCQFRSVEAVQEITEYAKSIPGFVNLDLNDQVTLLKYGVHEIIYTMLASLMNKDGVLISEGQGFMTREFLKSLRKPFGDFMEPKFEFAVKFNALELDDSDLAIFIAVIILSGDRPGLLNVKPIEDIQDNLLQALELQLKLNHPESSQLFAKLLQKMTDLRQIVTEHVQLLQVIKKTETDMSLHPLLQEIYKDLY
Summary of the method: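 Protein-fragment complementation of split Venus YFP reports PPARg/SRC-1 interaction in HEK293T (transfected 48 h before treatment), exposed 8 h. Readout: N/C fluorescence ratio at 488 nm from imaging, Draq5 for segmentation, positive fit relative to DMSO.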

[7] = target: Peroxisome proliferator-activated receptor gamma (Homo sapiens) (UniProt P37231); assay: OT_PPARg_PPARgSRC1_1440: Odyssey Thera (OT) 24-hour Protein-Complementation Assay for Peroxisome Proliferator-activated Receptor Gamma/ SRC-1 Co-activator (AID 2283388);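 note: nuclear to cytoplasmic ratio of reconstituted Venus YFP fluorescence in fixed imaged cells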
Summary of the method: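 Readout is the 488 nm N/C fluorescence ratio from fixed, Draq5-stained HEK293T cells after 24 h compound exposure. Cells carried transiently transfected PPARg and SRC-1 fused to Venus fragments, transfected 48 h before treatment.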

[8] = target: Bile acid receptor (Homo sapiens) (UniProt Q96RI1); assay: OT_FXR_FXRSRC1_0480: Odyssey Thera (OT) 8-hour HEK293T Protein-Complementation Assay for Farnesoid X receptor/SRC-1 Co-activator (AID 2283383)
Chain of Bile acid receptor (Homo sapiens) (Q96RI1 whole entry, looked up, the tested form may be a part): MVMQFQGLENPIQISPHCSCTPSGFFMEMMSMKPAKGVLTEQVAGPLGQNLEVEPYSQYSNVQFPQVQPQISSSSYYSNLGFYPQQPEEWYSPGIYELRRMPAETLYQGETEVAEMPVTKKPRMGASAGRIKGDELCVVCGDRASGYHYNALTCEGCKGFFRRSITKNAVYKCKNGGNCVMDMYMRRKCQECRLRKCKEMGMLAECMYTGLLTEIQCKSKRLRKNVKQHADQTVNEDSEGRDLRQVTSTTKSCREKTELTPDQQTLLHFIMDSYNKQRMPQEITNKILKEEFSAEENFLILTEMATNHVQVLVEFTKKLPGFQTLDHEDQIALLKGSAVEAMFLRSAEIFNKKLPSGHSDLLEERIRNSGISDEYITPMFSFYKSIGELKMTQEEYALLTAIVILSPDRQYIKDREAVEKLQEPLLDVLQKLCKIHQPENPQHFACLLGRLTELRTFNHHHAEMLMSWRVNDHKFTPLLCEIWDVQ
Summary of the method: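 Fluorescence intensity read-out, 8 h post-dose, HEK293T protein-fragment complementation; FXR bait and SRC-1 prey each linked to reporter fragments. Activity scored as signal increase over DMSO negative control.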

[9] = target: Bile acid receptor (Homo sapiens) (UniProt Q96RI1); assay: OT_FXR_FXRSRC1_1440: Odyssey Thera (OT) 24-hour HEK293T Protein-Complementation Assay for Farnesoid X receptor/SRC-1 Co-activator (AID 2283384)
Summary of the method: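 Fluorescence readout, 24 h post-dose, HEK293T; FXR and SRC-1 fused to complementary reporter fragments, association reconstitutes signal. Positive-direction fit vs DMSO baseline.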

[10] = target: Retinoic acid receptor RXR-alpha (Homo sapiens) (UniProt P19793); assay: OT_NURR1_NURR1RXRa_1440: Odyssey Thera (OT) 24-hour HEK293T Protein Complementation Assay for Nurr1/retinoid X receptor (RXR) (AID 2283386)
Summary of the method: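 Fluorescence PCA read-out; HEK293T; 24 h post-dose; bait/prey fused to reporter fragments; gain-of-signal fit vs DMSO negative control.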

[11] = CEETOX_H295R_OHPREG: CeeTox H295R High-throughput Steroidogenesis Assay for OH-Pregnenolone (OHPREG) (AID 2283434; active = hit-call score of the fitted dose curve at least 0.9, where 1 is the maximum; inactive = score below 0.9); details: actives raise or lower the signal
Summary of the method: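 H295R, 10 uM forskolin pre-stim 48 h; test chemical 48 h, 0.1% DMSO final. MTBE extraction, reverse-phase C18 HPLC-ESI+ MS/MS of medium. Gain/loss vs DMSO; viability by MTT in same wells.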

[12] = CEETOX_H295R_OHPROG: CeeTox H295R High-throughput Steroidogenesis Assay for OH-Progesterone (OHPROG) (AID 2283435; active = hit-call score of the fitted dose curve at least 0.9, where 1 is the maximum; inactive = score below 0.9;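 for AC50: 17alpha-hydroxyprogesterone secreted into medium measured by HPLC-MS/MS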); details: actives raise or lower the signal
Summary of the method: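 HPLC-MS/MS quantification of 17alpha-hydroxyprogesterone secreted by H295R cells after 48 h chemical exposure, following 48 h 10 uM forskolin prestimulation. Gain or loss of signal fitted relative to DMSO. Viability checked by MTT in the same wells.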

[13] = CEETOX_H295R_11DCORT: CeeTox H295R High-throughput Steroidogenesis Assay for 11-Deoxycortisol (11DCORT) (AID 2283432; active = hit-call score of the fitted dose curve at least 0.9, where 1 is the maximum; inactive = score below 0.9;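 for AC50: 11-deoxycortisol secreted into the medium measured by LC-MS/MS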); details: actives raise or lower the signal
Summary of the method: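 Human adrenal H295R cells were prestimulated with 10 uM forskolin for 48 h, then exposed to test chemical (0.1% DMSO final) for 48 h. Medium 11-deoxycortisol was quantified by MTBE extraction and HPLC-MS/MS; bidirectional fitting relative to DMSO.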

[14] = CEETOX_H295R_CORTIC: CeeTox H295R High-throughput Steroidogenesis Assay for Corticosterone (CORTIC) (AID 2283437; active = hit-call score of the fitted dose curve at least 0.9, where 1 is the maximum; inactive = score below 0.9;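 note: corticosterone secreted into medium quantified by mass spectrometry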); details: actives raise or lower the signal
Summary of the method: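 48 h forskolin (10 uM) prestim, then 48 h chemical exposure, final DMSO 0.1%. Readout: corticosterone in medium by LC-MS/MS after MTBE extraction. Gain/loss fit vs DMSO; MTT viability in same wells.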

Measured: AC50

CO[C@@H]1[C@H](OC(=O)NC(=O)CCl)CC[C@]2(CO2)[C@H]1[C@@]1(C)O[C@@H]1CC=C(C)C
inactive: [1] | [2] | [3] | [4] | [5] | [6] | [7]

Clc1ccc(C(c2ccc(Cl)cc2)C(Cl)(Cl)Cl)cc1
inactive: [9] | [6] | [7]
active: [2] 29.1 µM | [8] 11.2 µM | [5] 70.1 µM

OCCCl
inactive: [2] | [8] | [5] | [6] | [7]

c1ccc2c(c1)-c1cccc3cccc-2c13
inactive: [5] | [10] | [6] | [7]
active: [2] 50 µM | [11] 14 µM | [12] 30.7 µM

CCOc1cccc(C2(N3CCN(c4ccccc4)CC3)CCC(C)CC2)c1 (centres undefined)
active: [11] 81.7 µM | [12] 35.7 µM | [14] 23.6 µM
not listed: [1] | [2] | [8] | [9]
inactive: all other assays above

Clc1ccc(Cl)c(Cl)c1
inactive: [2] | [5] | [6] | [7]

CCN(CC)N=O
inactive: [8] | [9] | [5] | [6] | [7]

c1ccc(C2CO2)cc1 (centres undefined)
inactive: [5] | [6] | [7]

c1ccc(N=Nc2ccccc2)cc1
inactive: [5] | [6] | [7] | [13] | [11] | [12] | [14]

CCN(CC)CCO
inactive: [2] | [5] | [6] | [7]

CCCCC(CC)COC(=O)c1ccc(C(=O)OCC(CC)CCCC)c(C(=O)OCC(CC)CCCC)c1 (centres undefined)
inactive: [5] | [6] | [7]

Cc1ccc(N=C=O)cc1N=C=O
inactive: [5] | [10] | [6] | [7] | [13] | [11] | [12] | [14]

Cc1ccc(N)cc1
inactive: [5] | [6] | [7]

O=Cc1ccco1
inactive: [5]

CC(C)(C)OOC(C)(C)CCC(C)(C)OOC(C)(C)C
inactive: [2] | [5] | [10]

CS(=O)(=O)NC(=O)c1cc(Oc2ccc(C(F)(F)F)cc2Cl)ccc1[N+](=O)[O-]
inactive: [2] | [8] | [6] | [7]

CCCSC(=O)N(CCC)CCC
inactive: [5]

Oc1ccccc1Cl
inactive: [5] | [10] | [6] | [7]

Nc1cc(Cl)cc(C(=O)O)c1Cl
inactive: [2] | [6] | [7]

c1ccc2c(c1)oc1ccccc12
inactive: [2] | [5] | [10]

Oc1ccc2ccc3cccc4ccc1c2c34
inactive: [5] | [12]
active: [2] 12 µM | [13] 18.8 µM | [11] 25 µM | [14] 25.5 µM

[As]#[In]
inactive: [2] | [5] | [10] | [11] | [14]

Clc1ccc(C(c2ccc(Cl)cc2)C(Cl)Cl)cc1
inactive: [6] | [7]
active: [3] 12.2 µM | [4] 12 µM | [5] 92.4 µM | [10] 80.9 µM

O=C(O)C1C2CCC(O2)C1C(=O)O (centres undefined)
inactive: [5]
active: [5] 74.3 µM

CC(O)CCO (centres undefined)
inactive: [2] | [5] | [10] | [6] | [7]

C1=Cc2cccc3cccc1c23
inactive: [5] | [6] | [7]

COc1cc(C=O)cc2c1[C@H](COC(N)=O)[C@]1(OC(C)=O)ON2C[C@H]2[C@@H]1N2C(C)=O
inactive: [3] | [4] | [6] | [7]

CCC12COCN1COC2
inactive: [3] | [4] | [5] | [10] | [6] | [7]

O=[N+]([O-])c1ccc(Oc2ccc(Cl)cc2Cl)cc1
active: [5] 75.3 µM
inactive: [2] | [5] | [10] | [6] | [7] | [11] | [12] | [14]

N#CC(Br)(Br)C(N)=O
inactive: [5] | [10] | [6] | [7] | [11] | [12]

Brc1ccc(Oc2ccccc2)cc1
inactive: [3] | [4] | [5] | [10] | [6] | [7]
